Drawing on PubChem BioAssay, this text covers composite z-score and z-score for six compounds.

Active and inactive are the calls of the source.

The test system of assay [1] is Plasmodium falciparum Sir2 (PF13_0152, Sir2A). Kind of assay: pfSir2 binders on small-molecule microarrays, primary screen, biochemical, small-molecule microarray, 635 nm fluorescence (AID 1098).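 Note: score merges spot fluorescence intensity with its signal-to-noise ratio.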 As to conditions: small-molecule microarray binding, fluorescence 635 nm; higher = more signal.
Assay [2] is described as follows: small-molecule microarray binders of probe aDKK1, primary screen, biochemical, biotinylated probe, 635/667 nm fluorescence (AID 1099).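 Note: score merges 667nm spot fluorescence with signal to noise across triplicate slides.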 The conditions noted are these: higher = more signal.
The nature of assay [3]: small-molecule microarray binders of probe aCHRDL2, primary screen, biochemical, biotinylated probe, 635/667 nm fluorescence (AID 1100). As to conditions: higher = more signal.
Assay [4] is described as follows: splicing luciferase reporter signal modulators, primary screen, spliceosome inhibition project, cell-based, HEK293, splice +/- reporter (AID 1101).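 Note: HEK293 cells carrying a splicing-competent luciferase reporter gene; test concentration not given here.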 The conditions noted are these: luminescence, 24 h, higher = more signal, called active from +8 up or from −8 down.
Assay [5] concerns the target Fibroblast growth factor 10 (Homo sapiens) (UniProt O15520). As to the kind of experiment: FGF10 binders on small-molecule microarrays, primary screen, biochemical, small-molecule microarray, 635 nm fluorescence (AID 1102). The conditions noted are these: FGF10 binding, fluorescence 635 nm, higher = more signal.
Assay [6] concerns glycogen synthase kinase-3 (GSK3A per assay name; protocol says GSK3B). Kind of assay: GSK3 binders on small-molecule microarrays, primary screen, biochemical, small-molecule microarray, 635 nm fluorescence, GSK3A (AID 1103). Note: the record names both GSK3A and GSK3B. The conditions noted are these: small-molecule microarray binding, fluorescence 635 nm; higher = more signal.
In assay [7] the target is Epidermal growth factor receptor (Homo sapiens) (UniProt P00533). As to the kind of experiment: EGFR binders on small-molecule microarrays, primary screen, biochemical, small-molecule microarray, 635 nm fluorescence (AID 1104).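 Note: score merges 667 nm emission intensity with spot signal to noise over triplicate slides.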 The conditions noted are these: EGFR binding, higher = more signal.
Epidermal growth factor receptor (Homo sapiens), sequence (P00533 whole entry, looked up): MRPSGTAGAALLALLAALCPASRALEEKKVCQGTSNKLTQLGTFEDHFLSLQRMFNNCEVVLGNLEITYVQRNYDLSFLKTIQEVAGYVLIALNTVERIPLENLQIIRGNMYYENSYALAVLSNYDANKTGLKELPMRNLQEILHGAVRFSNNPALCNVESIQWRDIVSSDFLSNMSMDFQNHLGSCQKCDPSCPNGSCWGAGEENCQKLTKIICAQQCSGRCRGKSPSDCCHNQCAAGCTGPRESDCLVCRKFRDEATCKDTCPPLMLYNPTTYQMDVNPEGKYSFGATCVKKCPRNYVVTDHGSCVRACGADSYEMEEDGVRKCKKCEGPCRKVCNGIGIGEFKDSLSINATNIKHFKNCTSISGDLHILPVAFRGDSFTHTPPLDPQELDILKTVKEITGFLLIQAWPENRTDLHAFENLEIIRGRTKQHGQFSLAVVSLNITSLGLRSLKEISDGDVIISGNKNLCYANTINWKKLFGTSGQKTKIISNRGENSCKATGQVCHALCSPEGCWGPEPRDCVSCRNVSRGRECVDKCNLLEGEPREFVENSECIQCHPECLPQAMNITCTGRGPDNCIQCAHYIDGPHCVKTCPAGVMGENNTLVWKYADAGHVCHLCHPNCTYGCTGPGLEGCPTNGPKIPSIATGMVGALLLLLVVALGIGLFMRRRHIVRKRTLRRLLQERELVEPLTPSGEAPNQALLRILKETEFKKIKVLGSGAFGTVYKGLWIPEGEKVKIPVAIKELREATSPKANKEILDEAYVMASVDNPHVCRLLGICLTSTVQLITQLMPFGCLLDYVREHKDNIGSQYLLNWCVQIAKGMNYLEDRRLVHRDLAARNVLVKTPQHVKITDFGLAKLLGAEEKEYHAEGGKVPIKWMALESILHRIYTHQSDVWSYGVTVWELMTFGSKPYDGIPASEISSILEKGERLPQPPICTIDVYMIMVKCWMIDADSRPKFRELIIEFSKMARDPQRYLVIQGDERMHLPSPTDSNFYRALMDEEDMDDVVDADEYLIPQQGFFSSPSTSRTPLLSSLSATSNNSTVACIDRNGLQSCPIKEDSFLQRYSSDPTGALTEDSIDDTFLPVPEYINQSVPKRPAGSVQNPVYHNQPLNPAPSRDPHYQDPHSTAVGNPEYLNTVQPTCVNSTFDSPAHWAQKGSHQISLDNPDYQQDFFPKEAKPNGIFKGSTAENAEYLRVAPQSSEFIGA
In assay [8] the target is Follistatin-related protein 3 (Homo sapiens) (UniProt O95633). As to the kind of experiment: FSTL3 binders on small-molecule microarrays, primary screen, biochemical, small-molecule microarray, 635 nm fluorescence (AID 1105).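 Note: score merges emission near 667 nm and signal to noise per printed spot across three slides.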 The conditions noted are these: FSTL3 binding, higher = more signal.
Follistatin-related protein 3 (Homo sapiens), sequence (O95633 whole entry, looked up): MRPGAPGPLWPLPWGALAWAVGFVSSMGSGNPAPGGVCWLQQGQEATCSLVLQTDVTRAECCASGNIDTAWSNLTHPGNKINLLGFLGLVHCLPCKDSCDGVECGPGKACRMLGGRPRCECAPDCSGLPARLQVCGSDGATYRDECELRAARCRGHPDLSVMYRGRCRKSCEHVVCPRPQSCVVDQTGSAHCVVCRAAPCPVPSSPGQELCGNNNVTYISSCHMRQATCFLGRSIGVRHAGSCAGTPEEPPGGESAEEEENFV
Assay [9] concerns the target Dickkopf-related protein 1 (Homo sapiens) (UniProt O94907). As to the kind of experiment: DKK1 binders on small-molecule microarrays, primary screen, biochemical, small-molecule microarray, 635 nm fluorescence scan (AID 1106).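 Note: score merges emission near 667 nm with signal to noise over three replicate slides.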 The conditions noted are these: DKK1 binding, higher = more signal.
Assay [10] has as its system Inhibin beta A chain (activin A). Kind of assay: INHBA (activin A) binders on microarrays, primary screen, biochemical, small-molecule microarray, 635 nm fluorescence scan (AID 1107).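 Note: mouse activin A protein probed at 4.33 µg/mL on printed slides; score merges bound-protein fluorescence near 667 nm with spot signal-to-noise.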 The conditions noted are these: small-molecule microarray binding, higher = more signal.
Assay [11] has as its system Human papillomavirus type 1a protein E7 (residues 44-93). As to the kind of experiment: HPV1a E7 fragment binders on microarrays, primary screen, biochemical, small-molecule microarray, residues 44-93, 635 nm fluorescence (AID 1108).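 Note: E7 fragment applied at 1 µg/mL in TBST for 1 h at 4 C; score combines spot fluorescence with its signal to noise ratio.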 The conditions noted are these: small-molecule microarray binding, fluorescence 635 nm; higher = more signal.
Assay [12] in a line: modulators of HCV replicon luciferase signal, primary screen, HCV replication inhibitor project, Huh7 cells, luciferase reporter (AID 1109).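 Note: huh7 hepatoma cells harbouring a luciferase neomycin HCV replicon reporter; luciferase luminescence as measure of HCV replicon replication; test concentration not given here.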 As to conditions: 48 h, higher = more signal.
Assay [13] concerns the target Left-right determination factor 2 (Homo sapiens) (UniProt O00292). As to the kind of experiment: LEFTY2 binders on small-molecule microarrays, primary screen, biochemical, small-molecule microarray, 635 nm fluorescence scan (AID 1110). The conditions noted are these: LEFTY2 binding, higher = more signal.
Assay [14] deals with Calmodulin-1 (Homo sapiens) (UniProt P0DP23). As to the kind of experiment: CALM1 binders on microarrays, EGTA buffer, profiling panel, biochemical, small-molecule microarray, Cy5-labelled CALM1 (AID 1111).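 Note: labelled calmodulin applied in Tris saline Tween buffer holding calcium plus EGTA and DTT.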 The conditions noted are these: Cy5-CALM1 binding fluorescence, higher = more signal.
The target is the same in assay [15]. Kind of assay: calcium-bound CALM1 binders on microarrays, profiling panel, artefact control for SMM control-protein annotation, biochemical, small-molecule microarray, Cy5-labelled CALM1, plus calcium (AID 1112).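 Note: score merges spot fluorescence with signal to noise from triplicate slides.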 The conditions noted are these: Cy5-CALM1 binding fluorescence, higher = more signal.
A short description of assay [16]: small-molecule microarray binders of probe aWnt5a, primary screen, biochemical, biotinylated probe, 635/667 nm fluorescence (AID 1113).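 Note: score merges 667 nm fluorescence intensity with signal-to-noise per printed feature.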 As to conditions: higher = more signal.
The nature of assay [17]: small-molecule microarray binders of probe aShh, primary screen, biochemical, biotinylated probe, 635/667 nm fluorescence (AID 1114).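 Note: probe is biotin-labelled aShh protein from a stem cell growth factor screen; measures binding of labelled protein to compounds printed on the slide; score merges feature fluorescence at 667 nm with signal-to-noise.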 The conditions noted are these: higher = more signal.
A short description of assay [18]: small-molecule microarray binders of probe aNog, primary screen, biochemical, biotinylated probe, 635/667 nm fluorescence (AID 1115).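 Note: probe is biotinylated aNog protein used at 0.15 µg/mL for 1 h at 4 C; z-score combines 667 nm fluorescence of each spot with its signal to noise.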 The conditions noted are these: higher = more signal.
Assay [19] has as its target Torsin-1A-interacting protein 1 (Homo sapiens) (UniProt Q5JTV8). As to the kind of experiment: LAP1 binders from COS7 cell lysate, primary screen, small-molecule microarray, 635/667 nm fluorescence (AID 1116). The conditions noted are these: COS7-hLAP1 lysate binding, 635 nm fluorescence, higher = more signal.
Assay [20] concerns the target Alpha-bungarotoxin (Bungarus multicinctus) (UniProt P60615). As to the kind of experiment: alpha-bungarotoxin binders on microarray, profiling panel, artefact control for SMM control protein annotation, biochemical, small-molecule microarray, Alexa647 label, 635/667 nm fluorescence (AID 1117). As to conditions: alpha-BTX-A647 binding fluorescence, higher = more signal.

Dickkopf-related protein 1 (Homo sapiens), sequence (O94907 whole entry, looked up): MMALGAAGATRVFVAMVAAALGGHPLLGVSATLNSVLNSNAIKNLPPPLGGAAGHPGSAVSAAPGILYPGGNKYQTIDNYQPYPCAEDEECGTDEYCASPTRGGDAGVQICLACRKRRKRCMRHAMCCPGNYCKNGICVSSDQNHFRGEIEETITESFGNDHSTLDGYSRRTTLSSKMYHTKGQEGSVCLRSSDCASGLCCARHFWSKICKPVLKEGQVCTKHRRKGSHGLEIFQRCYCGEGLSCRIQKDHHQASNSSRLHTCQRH
Fibroblast growth factor 10 (Homo sapiens), sequence (O15520 whole entry, looked up): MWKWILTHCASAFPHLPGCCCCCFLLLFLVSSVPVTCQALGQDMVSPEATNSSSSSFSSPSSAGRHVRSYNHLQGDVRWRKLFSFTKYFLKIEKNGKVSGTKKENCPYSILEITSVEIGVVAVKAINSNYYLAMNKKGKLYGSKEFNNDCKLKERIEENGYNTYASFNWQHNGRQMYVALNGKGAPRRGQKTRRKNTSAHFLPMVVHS
Left-right determination factor 2 (Homo sapiens), sequence (O00292 whole entry, looked up): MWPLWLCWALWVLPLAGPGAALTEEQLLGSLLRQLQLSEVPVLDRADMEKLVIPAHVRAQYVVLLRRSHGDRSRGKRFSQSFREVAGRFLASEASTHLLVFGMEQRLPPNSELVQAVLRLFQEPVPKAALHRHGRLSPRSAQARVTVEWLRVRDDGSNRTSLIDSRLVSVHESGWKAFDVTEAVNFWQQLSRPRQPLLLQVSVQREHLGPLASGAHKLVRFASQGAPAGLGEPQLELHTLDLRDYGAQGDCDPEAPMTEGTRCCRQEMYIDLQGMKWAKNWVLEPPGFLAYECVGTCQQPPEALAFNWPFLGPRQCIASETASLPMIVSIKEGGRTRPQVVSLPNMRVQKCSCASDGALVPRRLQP
Torsin-1A-interacting protein 1 (Homo sapiens), sequence (Q5JTV8 whole entry, looked up): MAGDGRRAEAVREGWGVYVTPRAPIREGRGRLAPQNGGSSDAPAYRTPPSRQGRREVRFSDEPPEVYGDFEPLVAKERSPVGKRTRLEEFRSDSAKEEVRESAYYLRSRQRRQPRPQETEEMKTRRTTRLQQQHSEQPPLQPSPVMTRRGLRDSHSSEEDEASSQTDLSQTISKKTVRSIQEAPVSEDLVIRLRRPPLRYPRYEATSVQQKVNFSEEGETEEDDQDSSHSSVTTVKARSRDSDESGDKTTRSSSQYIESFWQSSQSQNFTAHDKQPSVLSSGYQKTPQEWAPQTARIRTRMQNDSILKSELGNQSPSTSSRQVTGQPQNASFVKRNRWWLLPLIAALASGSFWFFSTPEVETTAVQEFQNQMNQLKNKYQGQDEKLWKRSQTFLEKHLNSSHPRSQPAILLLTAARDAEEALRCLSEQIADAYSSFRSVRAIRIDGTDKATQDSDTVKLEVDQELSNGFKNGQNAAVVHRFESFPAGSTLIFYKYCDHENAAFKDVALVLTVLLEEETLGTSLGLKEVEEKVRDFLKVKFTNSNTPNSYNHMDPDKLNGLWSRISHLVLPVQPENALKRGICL
Alpha-bungarotoxin (Bungarus multicinctus), sequence (P60615 whole entry, looked up): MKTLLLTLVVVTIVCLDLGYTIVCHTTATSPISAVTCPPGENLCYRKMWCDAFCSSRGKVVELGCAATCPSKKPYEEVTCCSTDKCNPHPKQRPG

As for `COc1cc(OC)c(C(O)C2C=CC3C(=O)NC(=O)C3N2Nc2ccccn2)cc1Br` (stereo not given), the composite z-score came out at 0.968 in assay [1]; 0.615 in assay [2]; 0.483 in assay [3]; 0.689 in assay [5]; 0.398 in [6]; 0.807 in [7]. The composite z-score amounted to 0.835 in assay [8]; 0.815 in assay [9]; 0.811 in assay [10]; 0.19 in assay [11]; 0.586 in [13]; 0.0037 in [14]. Also, the composite z-score in assay [15] is -0.107; in [16] it was -0.0684; in assay [17] it was -0.0769; in assay [18], -0.461; in assay [19] it was 1.17; in [20], 0.484. Also, the values for the z-score in [4] and in [12] were 0.893 (inactive) and 0.742, respectively.

Consider `O=C1O[C@@H](c2ccccc2)[C@@H](c2ccccc2)N2[C@@H](c3ccc(OCCO)cc3)[C@]3(C(=O)Nc4ccc(C#CCCO)cc43)[C@@H](C(=O)NC[C@H](O)c3ccccc3)[C@H]12`, for which the composite z-score in [1] is 1.51; in assay [2], 0.312; in [3], 0.333; in assay [5], 0.84; in assay [6], 0.905; in assay [7], 0.94. The composite z-score in assay [8] turned out to be 0.956; in [9] it was 0.687; in assay [10], 0.73; in [11], 1.4; in assay [13], 0.25; in assay [14] it was 0.604. The composite z-score is 0.174 in assay [15]; 0.119 in assay [16]; 0.493 in [17]; -0.398 in assay [18]; 1.09 in [19]; 1.24 in [20]. The z-score was -0.6 (inactive) in [4] and -1.25 in assay [12].

As to `COCCOC(=O)N1C(=O)[C@@]2(c3ccccc31)[C@H](c1ccc(OCCO)cc1)N1[C@H](c3ccccc3)[C@H](c3ccccc3)OC(=O)[C@H]1[C@@H]2C(=O)N1CCc2cc(OC)c(OC)cc2C1`, the composite z-score in assay [1] was found to be 1.53; in [2], 0.305; in assay [3] it was 0.232; in assay [5], 1.29; in assay [6], 1.3; in assay [7] it was 0.738. For the same compound, the composite z-score in assay [8] came out at 1.42; in [9] it was 0.476; in [10], 0.355; in assay [11], 1.16; in assay [13], 1.03; in [14] it was 1.2. The composite z-score is 0.0721 in assay [15]; -0.001 in assay [16]; 0.0141 in assay [17]; 0.603 in assay [18]; 0.977 in [19]; 2.23 in [20]. Besides, the z-score in [4] is -1.02 (inactive); in assay [12], -2.15.

Consider `C[N+](C)(C)CCCC[C@@H]1NC(=O)[C@@H]2C[C@H](C(=O)NCCCCCCNC(=O)CS)[C@H](c3ccc(O)cc3)N2C1=O`, for which the composite z-score in [1] was 1.09; in assay [2] it was -0.0559; in [3], 0.492; in [5], -0.387; in assay [6], -1.28; in assay [7], -0.502. The composite z-score was -1.58 in assay [8]; -0.141 in [9]; -0.655 in [10]; -0.421 in assay [11]; -0.638 in assay [13]; -0.4 in [14]. Besides, the composite z-score in assay [15] is -0.281; in assay [16], -0.237; in [17] it was -0.304; in assay [18] it was -0.0721; in assay [19], 0.958; in [20], 1.33. The z-score in [4] is 0.00498 (inactive); in assay [12], 0.164.

In the case of `COc1ccc([Si](C)(C)[C@@H]2[C@@H](CC(=O)N3CCC[C@H]3CO)O[C@]3(C(=O)N(Cc4cccc(I)c4)c4ccccc43)[C@H]2C)cc1`, the composite z-score in assay [1] stood at 0.541; in [2], 0.0446; in assay [3], 0.0665; in assay [5] it was 1.05; in assay [6] it was 1.13; in [7] it was 1.2. Also, the composite z-score in assay [8] was found to be 1.44; in [9], 1.92; in assay [10] it was 0.946; in assay [11], 1.32; in assay [13], 1.39; in [14], 0.374. The composite z-score is 0.935 in assay [15]; 0.116 in assay [16]; -0.138 in [17]; -0.0173 in [18]; 1.62 in assay [19]; 0.181 in assay [20]. The z-score is -0.404 (inactive) in assay [4] and -2.72 in assay [12].

For the compound `O=C1OCC=C[C@H]2OC34C=CCN(CCN5CCOCC5)C(=O)[C@H]3N(CCO)C(=O)[C@@H]4[C@@H]12` (stereo not given in full), the composite z-score in [1] was 1.47; in assay [2], -0.0283; in assay [3] it was -0.224; in assay [5], -0.787; in [6] it was 0.0559; in [7], -0.14. Moreover, the composite z-score is 0.241 in assay [8]; -0.0563 in [9]; 0.0758 in [10]; 0.259 in [11]; -0.0919 in assay [13]; -0.571 in [14]. Also, the composite z-score is -0.932 in [15]; -0.223 in [16]; -0.321 in assay [17]; -0.384 in [18]; 0.0486 in assay [19]; -0.283 in assay [20]. Also, the z-score in assay [4] was 0.308 (inactive); in assay [12] it was 0.289.
